Laboratory results published in PubChem BioAssay AID1159580 (chemical genetic matrix, 2015).
Values joined by “and” are separate entries in the source; they are usually repeats but may differ in a detail not shown here. Equal values may be shown once. Among all 5,500 compounds or so, about 2,000 (36%) were called active. Roughly 18% stayed inconclusive and do not appear here. Rule as the data show it: active = normalized growth mostly below about 0.91 (no sharp cut-off); inconclusive = no clear call, values can overlap the other calls; inactive = mostly above about 0.92. Some of the results follow.

Assay: chemical genetic growth profiling, strain panel (AID 1159580);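 also: tested at 20 µM; growth read once vehicle control cultures reached saturation at 30 °C; 1 = growth at the plate median or of vehicle wells; lower values mean less growth of the strain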
Conditions: S. cerevisiae deletion strains, growth OD

Measured: normalized growth

COC(=O)c1c(OC)cc2c(c1C)Oc1c(Cl)c(O)c(Cl)c(C)c1C(=O)O2
active: locus YAL013W, strain DEP1, stronger effect = lower value 0.879 | locus YBR229C, strain ROT2, stronger effect = lower value 0.909 | locus YDR150W, strain NUM1, stronger effect = lower value 0.896 | locus YDR162C, strain NBP2, stronger effect = lower value 0.82 | locus YDR502C, strain sam2, stronger effect = lower value 0.919 | locus YIR030C, strain dcg1, stronger effect = lower value 0.925 | locus YJL134W, strain LCB3, stronger effect = lower value 0.922 | locus YJL168C, strain set2, stronger effect = lower value 0.931
inactive: locus YAL021C, strain ccr4, stronger effect = lower value 0.99 | locus YAL026C, strain drs2, stronger effect = lower value 0.99 | locus YAL030W, strain snc1, stronger effect = lower value 0.977 | locus YBL061C, strain skt5, stronger effect = lower value 0.993 | locus YBR009C, strain hhf1, stronger effect = lower value 0.993 | locus YBR021W, strain FUR4, stronger effect = lower value 1.02 | locus YBR023C, strain chs3, stronger effect = lower value 0.988 | locus YBR171W, strain sec66, stronger effect = lower value 0.985 | locus YBR231C, strain swc5, stronger effect = lower value 0.989 | locus YBR279W, strain paf1, stronger effect = lower value 0.992 | locus YCL011C, strain gbp2, stronger effect = lower value 0.986 | locus YCL016C, strain dcc1, stronger effect = lower value 0.99 | locus YCL029C, strain bik1, stronger effect = lower value 0.925 | locus YCL069W, strain vba3, stronger effect = lower value 1 | locus YCR088W, strain abp1, stronger effect = lower value 0.975 | locus YDL005C, strain med2, stronger effect = lower value 1 | locus YDL035C, strain GPR1, stronger effect = lower value 0.906 | locus YDL040C, strain nat1, stronger effect = lower value 0.98 | locus YDL074C, strain BRE1, stronger effect = lower value 0.838 | locus YDL101C, strain DUN1, stronger effect = lower value 0.912 | locus YDL134C, strain PPH21, stronger effect = lower value 0.935 | locus YDL185W, strain tfp1, stronger effect = lower value 0.937 | locus YDL192W, strain arf1, stronger effect = lower value 0.949 | locus YDR001C, strain nth1, stronger effect = lower value 0.986 | locus YDR069C, strain doa4, stronger effect = lower value 0.968 | locus YDR101C, strain arx1, stronger effect = lower value 0.965 | locus YDR137W, strain rgp1, stronger effect = lower value 0.946 | locus YDR159W, strain sac3, stronger effect = lower value 0.963 | locus YDR195W, strain ref2 1.09 | locus YDR297W, strain sur2, stronger effect = lower value 0.981 | locus YDR318W, strain mcm21, stronger effect = lower value 0.924 | locus YDR334W, strain swr1, stronger effect = lower value 1.01 | locus YDR335W, strain msn5, stronger effect = lower value 1 | locus YDR388W, stronger effect = lower value 0.947 | locus YDR392W, strain spt3, stronger effect = lower value 0.965 | locus YEL003W, strain gim4, stronger effect = lower value 0.986 | locus YEL037C, strain rad23, stronger effect = lower value 0.991 | locus YEL061C, strain CIN8 (second series), stronger effect = lower value 0.988 | locus YEL061C, strain CIN8, stronger effect = lower value 0.931 | locus YER015W, strain faa2, stronger effect = lower value 0.991 | locus YER016W, strain bim1, stronger effect = lower value 0.988 | locus YER110C, stronger effect = lower value 0.929 | locus YER111C, strain swi4, stronger effect = lower value 0.991 | locus YER155C, strain BEM2 (second series), stronger effect = lower value 0.997 | locus YER155C, strain BEM2, stronger effect = lower value 0.949 | locus YER167W, strain BCK2, stronger effect = lower value 0.932 | locus YFR010W, strain ubp6, stronger effect = lower value 0.982 | locus YGL078C, strain dbp3, stronger effect = lower value 1 | locus YGL086W, strain mad1, stronger effect = lower value 0.954 | locus YGL167C, strain pmr1, stronger effect = lower value 0.954 | locus YGL173C, strain kem1, stronger effect = lower value 0.985 | locus YGL227W, strain vid30, stronger effect = lower value 0.991 | locus YGL240W, strain doc1, stronger effect = lower value 0.993 | locus YGL248W, strain PDE1, stronger effect = lower value 0.932 | locus YGL253W, strain hxk2, stronger effect = lower value 0.997 | locus YGR078C, strain PAC10, stronger effect = lower value 0.886 | locus YGR135W, strain pre9, stronger effect = lower value 0.917 | locus YGR229C, strain SMI1, stronger effect = lower value 0.852 | locus YGR252W, strain gcn5, stronger effect = lower value 1.04 | locus YHR013C, strain ard1, stronger effect = lower value 1.03 | locus YHR027C, strain rpn1, stronger effect = lower value 0.997 | locus YHR030C, strain SLT2, stronger effect = lower value 0.951 and 0.911 | locus YHR079C, strain IRE1 (second series), stronger effect = lower value 0.943 | locus YHR079C, strain IRE1, stronger effect = lower value 0.939 | locus YHR094C, strain hxt1, stronger effect = lower value 0.948 | locus YHR129C, strain ARP1, stronger effect = lower value 0.955 | locus YHR142W, strain chs7, stronger effect = lower value 0.994 | locus YHR200W, strain rpn10, stronger effect = lower value 0.938 | locus YIL066C, strain RNR3, stronger effect = lower value 0.899 | locus YIL073C, strain SPO22, stronger effect = lower value 0.969 | locus YIL125W, strain kgd1, stronger effect = lower value 0.986 | locus YJL092W, strain hpr5, stronger effect = lower value 0.98 | locus YJL095W, strain BCK1 (second series), stronger effect = lower value 1 | locus YJL095W, strain BCK1, stronger effect = lower value 0.903 and 0.92 | locus YJL115W, strain asf1, stronger effect = lower value 1 | locus YJL129C, strain trk1, stronger effect = lower value 0.949 | locus YJL154C, strain vps35, stronger effect = lower value 0.97 | locus YJL164C, strain tpk1, stronger effect = lower value 0.983 | locus YJL166W, strain qcr8, stronger effect = lower value 0.974 | locus YJL187C, strain SWE1 (second series), stronger effect = lower value 0.916 | locus YJL187C, strain SWE1, stronger effect = lower value 0.984 | locus YJR043C, strain POL32, stronger effect = lower value 0.977 | locus YJR066W, strain TOR1, stronger effect = lower value 0.867
